The subject of assay [1] is Wnt5a (protein binding on small-molecule microarray). As to the kind of experiment: Wnt5a binders on small-molecule microarray, primary screen, biophysical, 635/667 nm fluorescence (AID 1142).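 Note: fluorescence read at 667 nm with signal to noise per printed feature.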 The settings on record: 635 nm fluorescence, higher = more signal.
The nature of assay [2]: cell viability in Huh7 cells, primary screen, cytotoxicity control for HCV replication inhibitor project, CellTiter-Glo luminescence, basal, 48 h (AID 1143).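 Note: Huh7 hepatoma cells carrying a hepatitis C replication reporter with no stimulus; test concentration not given here.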 The settings on record: Huh7 HCV replicon, higher = more signal, called active from +8 up or from −8 down. In general terms: In ATP-based viability assays light output follows the ATP content of the culture.
Assay [3] is described as follows: P. aeruginosa biofilm formation inhibitors, primary screen, PAO1 strain, BacTiter-Glo luminescence, LB-PBS (AID 1144). The settings on record: 12 h, higher = more signal.
The nature of assay [4]: CREB reporter modulators without forskolin, primary screen, cell-based, PC12, CRE-LacZ reporter, unstimulated (AID 1145). The following applies: no forskolin, luminescence, 4.5 h, higher = more signal, called active from +8 up or from −8 down.
A short description of assay [5]: CREB reporter modulators under forskolin, primary screen, cell-based, PC12, CRE-LacZ reporter, forskolin-stimulated (AID 1146).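 Note: PC12 cells with 6xCRE LacZ reporter stimulated by forskolin 10 µM; beta-galactosidase reporter signal reflecting CREB driven transcription.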 The settings on record: luminescence, 4.5 h, higher = more signal, called active from +8 up or from −8 down.
For assay [6], the target named is Streptavidin (Streptomyces avidinii) (UniProt P22629). As to the kind of experiment: streptavidin binders on small-molecule microarray, primary screen, artefact control for SMM compound annotation, biophysical, 635/667 nm fluorescence (AID 1147).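 Note: signal reflects streptavidin binding to arrayed compounds as a control protein.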 The following applies: streptavidin binding, higher = more signal.
Streptavidin (Streptomyces avidinii), sequence (P22629 whole entry, looked up): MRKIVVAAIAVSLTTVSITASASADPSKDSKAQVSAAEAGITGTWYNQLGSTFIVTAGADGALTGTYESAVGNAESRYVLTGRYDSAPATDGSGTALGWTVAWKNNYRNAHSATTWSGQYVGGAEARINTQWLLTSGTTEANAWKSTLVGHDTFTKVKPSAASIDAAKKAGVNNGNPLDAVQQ
Assay [7] in a line: small-molecule binders of probe aInhba, primary screen, biochemical, small-molecule microarray, 635/667 nm fluorescence (AID 1148).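 Note: score merges 667nm spot fluorescence with signal-to-noise for antibody binding to printed compounds.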 The following applies: higher = more signal.
Assay [8] addresses Torsin-1A (Homo sapiens) (UniProt O14656). Briefly: torsin A binders from cell lysate, primary screen, small-molecule microarray, wild-type, 635/667 nm (AID 1149). The following applies: COS7 hTOR1A-WT lysate, 635 nm fluorescence, higher = more signal.
Assay [9] has the same target. As to the kind of experiment: small-molecule binders of mutant TOR1A in lysate, primary screen, cell lysate, small-molecule microarray, COS7 lysate, 635/667 nm fluorescence (AID 1150).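 Note: score pools 667 nm emission and signal to noise measuring lysate protein binding.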 The following applies: COS7 hTOR1A mutant lysate, 635 nm fluorescence, higher = more signal.
Assay [10] relates to Sonic hedgehog protein (Shh). Briefly: small-molecule binders of Shh protein, primary screen, biochemical, small-molecule microarray, 635/667 nm fluorescence (AID 1151).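 Note: Shh protein binding to compounds spotted on small-molecule microarray slides; score combines spot fluorescence intensity with signal-to-noise across triplicate slides.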 The settings on record: small-molecule microarray binding, 635 nm fluorescence; higher = more signal.

Active and inactive are the calls of the source. Unless noted, the rule behind the calls is not given here.

Torsin-1A (Homo sapiens), sequence (O14656 whole entry, looked up): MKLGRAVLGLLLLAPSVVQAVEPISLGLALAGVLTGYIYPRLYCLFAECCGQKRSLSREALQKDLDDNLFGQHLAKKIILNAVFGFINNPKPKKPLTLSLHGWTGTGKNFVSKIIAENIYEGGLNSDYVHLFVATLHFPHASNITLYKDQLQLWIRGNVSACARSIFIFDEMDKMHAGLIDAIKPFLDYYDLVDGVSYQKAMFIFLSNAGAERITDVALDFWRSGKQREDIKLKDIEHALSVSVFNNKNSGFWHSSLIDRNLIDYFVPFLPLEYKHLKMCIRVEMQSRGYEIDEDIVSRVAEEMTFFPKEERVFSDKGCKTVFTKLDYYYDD

For the compound `CC(C)NC(=O)[C@@]1(C)c2ccccc2C(=O)N(Cc2ccccc2)[C@H]1c1ccc(CO)cc1`, the composite z-score in assay [1] is -0.442; in assay [6], -1.23; in assay [7] it was -0.312; in the assay with Torsin-1A (Homo sapiens) [8], 0.654; in the assay with Torsin-1A (Homo sapiens) [9], 1.39; in [10] it was 0.504. The z-score in assay [2] was -2.24 (inactive); in assay [3], 0.0156 (inactive); in assay [4] it was -0.592 (inactive); in assay [5], -1.08 (inactive).
As for `CCOC(=O)C1=CC[C@@H](c2ccc(OC)cc2)N(S(=O)(=O)c2ccc(C)cc2)[C@H]1CC`, the composite z-score is 0.174 in assay [1]; 1.53 in [6]; 0.152 in assay [7]; 0.318 in the assay with Torsin-1A (Homo sapiens) [8]; 0.714 with Torsin-1A (Homo sapiens) [9]; 0.964 in [10]. For the same compound, the z-score in [2] is -5.57 (inactive); in assay [3], -0.785 (inactive); in assay [4], -0.882 (inactive); in assay [5] it was -0.0915 (inactive).
Take `CC(=O)NCCCC[C@@H]1NC(=O)[C@H]2C[C@@H](C(=O)NCCCCCCNC(=O)CS)[C@@H](c3cccc(OCCO)c3)N2C1=O`: the composite z-score was 0.538 in assay [1]; -0.64 in assay [6]; -0.0448 in assay [7]; 1.43 with Torsin-1A (Homo sapiens) [8]; 1.22 in the assay with Torsin-1A (Homo sapiens) [9]; 1.32 in assay [10]. Besides, the z-score in [2] is 0.348 (inactive); in assay [3] it was -0.286 (inactive); in assay [4], -0.813 (inactive); in [5] it was -0.78 (inactive).
Consider `CN(C)C(=O)[C@@]1(Cc2ccccc2CN=[N+]=[N-])COC(c2ccc(OCCCO)cc2)=N1`, for which the composite z-score in assay [1] is 0.0037; in [6] it was -0.0988; in assay [7], -0.0288; with Torsin-1A (Homo sapiens) [8], -0.184; with Torsin-1A (Homo sapiens) [9], 0.715; in assay [10], -1.22. The z-score in assay [2] is -3.16 (inactive); in assay [3], -0.632 (inactive); in [4], -1.34 (inactive); in assay [5], -1.65 (inactive).
In the case of `CN(C)CCCC[C@@H]1NC(=O)[C@H]2C[C@@H](C(=O)O)[C@@H](c3ccc(O)cc3)N2C1=O`, the composite z-score in [1] worked out at 0.938; in assay [6], 3.44; in assay [7] it was 1.98; in the assay with Torsin-1A (Homo sapiens) [8], 2.77; in the assay with Torsin-1A (Homo sapiens) [9] it was 3.27; in [10], 2.17. Further, the z-score was -2.41 (inactive) in assay [2], 0.294 (inactive) in assay [3], 0.419 (inactive) in assay [4] and -0.457 (inactive) in assay [5].
For the compound `CCOC(=O)C[C@H]1[C@H](OC(=O)c2cc3ccccc3oc2=O)[C@@H](NC(=O)CC(C)C)c2cc(OCCCO)ccc2N1C(=O)Cc1ccc(OC)cc1`, the composite z-score in assay [1] is 0.221; in assay [6] it was 0.0665; in assay [7], -0.128; with Torsin-1A (Homo sapiens) [8] it was -0.0652; with Torsin-1A (Homo sapiens) [9] it was 0.304; in [10], 0.97. Besides, the z-score in assay [2] is -0.387 (inactive); in [3], 1.19 (inactive); in assay [4] it was 1.02 (inactive); in assay [5] it was -0.505 (inactive).
For `CCOC(=O)C1=CC[C@@H](c2ccccc2)N(S(=O)(=O)c2ccc(C)cc2)[C@H]1c1ccccc1I`, the composite z-score is 0.296 in assay [1]; 0.864 in [6]; 0.849 in [7]; -0.315 with Torsin-1A (Homo sapiens) [8]; 0.507 in the assay with Torsin-1A (Homo sapiens) [9]; 0.239 in assay [10]. For the same compound, the z-score in assay [2] is -2.69 (inactive); in [3], 0.366 (inactive); in [4], 0.566 (inactive); in assay [5], -0.226 (inactive).
Take `O=C(NCC(O)CO)[C@@]1(CCS(=O)(=O)c2ccccc2)N=C(c2ccc(OCCCO)cc2)O[C@H]1c1ccccc1` (stereo not given in full): the composite z-score in assay [1] is 0.274; in assay [6], 1.4; in assay [7], 0.212; with Torsin-1A (Homo sapiens) [8] it was 0.449; with Torsin-1A (Homo sapiens) [9], 1.23; in [10], -1.04. Besides, the z-score was -3.75 (inactive) in assay [2], -0.513 (inactive) in assay [3], 0.675 (inactive) in assay [4] and -1.04 (inactive) in assay [5].
As for `CCCCCCc1nc(-c2ccc(-c3ccc(Cl)c(Cl)c3)o2)cc2c1[Si](C(C)C)(C(C)C)OC2`, the composite z-score in [1] is -0.905; in assay [6], -1.24; in assay [7] it was -0.261; in the assay with Torsin-1A (Homo sapiens) [8] it was -1.83; in the assay with Torsin-1A (Homo sapiens) [9], -0.526; in [10], -0.583. Also, the z-score was -5.45 (inactive) in [2], -1.51 (inactive) in assay [3], -0.621 (inactive) in [4] and 1.29 (inactive) in [5].
Consider `COc1cc(C(O)C2C=CC3C(=O)N(c4ccccc4)C(=O)C3N2Nc2ccccc2)cc(OC)c1OC` (stereo not given), for which the composite z-score in [1] was 0.575; in assay [6] it was 1.39; in [7], 0.38; in the assay with Torsin-1A (Homo sapiens) [8] it was -0.327; in the assay with Torsin-1A (Homo sapiens) [9], -0.0996; in assay [10], -0.277. For the same compound, the z-score in [2] is -0.685 (inactive); in assay [3], -0.983 (inactive); in [4], -0.322 (inactive); in assay [5], 0.226 (inactive).
Turning to `CCCCN1CC=CC23O[C@@H]4/C=C\CCCOC(=O)C4[C@H]2C(=O)N(C(CO)C(C)C)[C@@H]3C1=O` (stereo not given in full), the composite z-score was -0.256 in assay [1]; -0.275 in assay [6]; 0.419 in [7]; -0.277 with Torsin-1A (Homo sapiens) [8]; -0.455 with Torsin-1A (Homo sapiens) [9]; 1.14 in [10]. The z-score was -0.352 (inactive) in assay [2], 1.3 (inactive) in [3], -0.22 (inactive) in [4] and -0.182 (inactive) in assay [5].

The record behind these values is PubChem BioAssay.
